# Reference: article PMC7862700, “An all-to-all approach to the identification of sequence-specific readers for epigenetic DNA modifications on cytosine”
# Tests used:
# Test in all cases: DAPPL (digital affinity profiling via proximity ligation, sequencing); 10 mM Tris-HCl pH 7.5, 50 mM NaCl, 1 mM DTT, 4% glycerol, room temperature, 30 min; GST-TFs on glutathione beads, 16-mer random dsDNA library, 0.1% formaldehyde crosslink after washing; high values mean tight binding
# FLI1 = molecular target: T1, FLI1 (Homo sapiens, UniProt Q01543 1-452); conditions: protein: recombinant; tags: N-terminal GST; dsDNA, one strand shown
# T1 sequence: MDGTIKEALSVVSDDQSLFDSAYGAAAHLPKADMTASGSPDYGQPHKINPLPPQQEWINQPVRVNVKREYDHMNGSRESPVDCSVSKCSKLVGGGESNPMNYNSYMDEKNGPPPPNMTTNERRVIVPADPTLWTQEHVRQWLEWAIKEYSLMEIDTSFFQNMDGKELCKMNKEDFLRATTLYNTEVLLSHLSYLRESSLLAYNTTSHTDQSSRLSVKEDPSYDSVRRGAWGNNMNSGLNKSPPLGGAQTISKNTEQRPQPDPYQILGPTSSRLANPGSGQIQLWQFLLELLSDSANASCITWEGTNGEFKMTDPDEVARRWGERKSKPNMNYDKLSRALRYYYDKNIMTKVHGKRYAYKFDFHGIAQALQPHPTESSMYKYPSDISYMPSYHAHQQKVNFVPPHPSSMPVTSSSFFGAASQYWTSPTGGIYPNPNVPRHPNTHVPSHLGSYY
# How it was run: (§1)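 Each value of binding signal is a hexamer's read frequency for a factor divided by the same hexamer's frequency in the tag-only sample. Barcoded, bead-captured GST fusions of human transcription factors made in yeast were pooled with that sample and incubated with 200 nmole of a random double-stranded 16-mer DNA library in Tris/NaCl/DTT/glycerol buffer at room temperature for 30 min. Washing, 0.1% formaldehyde crosslinking, proximity ligation, PCR and Illumina NextSeq500 sequencing followed.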
# ELK1 = molecular target: T2, ELK1 (Homo sapiens, UniProt P19419 1-428); conditions: protein: recombinant; tags: N-terminal GST; dsDNA, one strand shown
# T2 sequence: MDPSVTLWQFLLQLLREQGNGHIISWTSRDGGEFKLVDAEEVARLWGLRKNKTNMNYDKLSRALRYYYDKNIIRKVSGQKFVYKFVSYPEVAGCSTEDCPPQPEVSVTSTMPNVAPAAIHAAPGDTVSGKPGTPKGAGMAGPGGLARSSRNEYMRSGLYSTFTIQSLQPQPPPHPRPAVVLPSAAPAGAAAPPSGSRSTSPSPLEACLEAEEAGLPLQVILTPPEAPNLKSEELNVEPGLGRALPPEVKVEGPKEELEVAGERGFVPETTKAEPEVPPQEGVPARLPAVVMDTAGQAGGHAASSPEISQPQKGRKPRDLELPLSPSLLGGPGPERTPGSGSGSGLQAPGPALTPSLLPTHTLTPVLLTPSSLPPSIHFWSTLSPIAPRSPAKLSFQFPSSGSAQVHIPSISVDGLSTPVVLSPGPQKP
# How it was run: as §1
# GABPA = molecular target: T3, GABPA (Homo sapiens, UniProt Q06546 1-454); conditions: protein: recombinant; tags: N-terminal GST; dsDNA, one strand shown
# T3 sequence: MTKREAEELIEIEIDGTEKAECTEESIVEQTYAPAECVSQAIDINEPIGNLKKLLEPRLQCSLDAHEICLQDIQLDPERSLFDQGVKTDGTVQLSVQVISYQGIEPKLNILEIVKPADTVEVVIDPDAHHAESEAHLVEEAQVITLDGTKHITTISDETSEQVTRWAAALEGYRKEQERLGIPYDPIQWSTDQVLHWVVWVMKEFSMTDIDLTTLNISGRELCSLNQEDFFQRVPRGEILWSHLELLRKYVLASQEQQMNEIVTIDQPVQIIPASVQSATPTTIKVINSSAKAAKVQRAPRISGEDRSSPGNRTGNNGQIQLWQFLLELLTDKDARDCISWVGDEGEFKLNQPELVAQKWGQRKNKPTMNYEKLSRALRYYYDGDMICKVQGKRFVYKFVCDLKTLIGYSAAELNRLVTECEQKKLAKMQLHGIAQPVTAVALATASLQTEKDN
# How it was run: as §1
# ERG = molecular target: T4, ERG (Homo sapiens, UniProt P11308 1-479); conditions: protein: recombinant; tags: N-terminal GST; dsDNA, one strand shown
# T4 sequence: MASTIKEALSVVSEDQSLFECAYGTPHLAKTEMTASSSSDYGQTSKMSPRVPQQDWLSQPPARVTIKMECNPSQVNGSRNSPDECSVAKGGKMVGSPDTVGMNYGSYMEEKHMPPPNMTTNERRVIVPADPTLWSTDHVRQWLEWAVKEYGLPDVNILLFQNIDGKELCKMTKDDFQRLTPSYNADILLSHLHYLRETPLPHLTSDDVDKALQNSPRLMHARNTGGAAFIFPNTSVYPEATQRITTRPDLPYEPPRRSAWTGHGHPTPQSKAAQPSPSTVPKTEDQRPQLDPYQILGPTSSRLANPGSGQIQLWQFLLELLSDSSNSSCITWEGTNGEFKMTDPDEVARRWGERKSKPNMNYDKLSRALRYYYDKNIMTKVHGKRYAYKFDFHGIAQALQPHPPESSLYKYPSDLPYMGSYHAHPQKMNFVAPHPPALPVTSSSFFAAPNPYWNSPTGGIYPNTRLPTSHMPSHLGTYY
# How it was run: as §1
# ELF1 = ELF1 (Homo sapiens, UniProt P32519 1-619); conditions: protein: recombinant; tags: N-terminal GST; dsDNA, one strand shown
# Chain of ELF1 (P32519 whole entry): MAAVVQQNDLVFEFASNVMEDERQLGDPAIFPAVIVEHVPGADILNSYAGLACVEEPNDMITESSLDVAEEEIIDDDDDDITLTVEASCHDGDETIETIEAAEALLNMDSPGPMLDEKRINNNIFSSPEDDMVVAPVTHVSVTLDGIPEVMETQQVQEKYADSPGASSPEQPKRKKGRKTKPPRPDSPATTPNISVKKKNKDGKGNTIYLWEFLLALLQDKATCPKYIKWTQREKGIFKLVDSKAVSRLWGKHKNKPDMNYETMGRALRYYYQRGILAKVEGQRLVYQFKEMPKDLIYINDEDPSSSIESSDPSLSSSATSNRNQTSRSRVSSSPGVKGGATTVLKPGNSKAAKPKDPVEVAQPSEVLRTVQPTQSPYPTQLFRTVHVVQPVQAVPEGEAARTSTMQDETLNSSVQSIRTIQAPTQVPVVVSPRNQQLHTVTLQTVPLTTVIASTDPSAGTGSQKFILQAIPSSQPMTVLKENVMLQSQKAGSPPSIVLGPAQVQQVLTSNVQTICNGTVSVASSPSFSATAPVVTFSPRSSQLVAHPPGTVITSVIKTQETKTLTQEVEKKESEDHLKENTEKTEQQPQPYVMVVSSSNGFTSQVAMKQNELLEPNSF
# How it was run: as §1
# EHF = molecular target: T5, EHF (Homo sapiens, UniProt Q9NZC4 1-300); conditions: protein: recombinant; tags: N-terminal GST; dsDNA, one strand shown
# T5 sequence: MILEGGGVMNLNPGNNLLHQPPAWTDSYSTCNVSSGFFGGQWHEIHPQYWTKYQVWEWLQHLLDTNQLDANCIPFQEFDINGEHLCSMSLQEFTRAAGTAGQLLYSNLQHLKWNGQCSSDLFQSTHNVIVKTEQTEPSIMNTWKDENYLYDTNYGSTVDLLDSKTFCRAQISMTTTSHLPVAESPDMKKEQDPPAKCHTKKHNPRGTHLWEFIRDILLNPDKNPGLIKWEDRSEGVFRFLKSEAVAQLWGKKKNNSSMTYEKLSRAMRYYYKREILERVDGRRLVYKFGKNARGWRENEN
# How it was run: as §1
# SPI1 = SPI1 (Homo sapiens, UniProt P17947 1-270); conditions: protein: recombinant; tags: N-terminal GST; dsDNA, one strand shown
# How it was run: as §1
# SPIB = SPIB (Homo sapiens, UniProt Q01892 1-262); conditions: protein: recombinant; tags: N-terminal GST; dsDNA, one strand shown
# Chain of SPIB (Q01892 whole entry): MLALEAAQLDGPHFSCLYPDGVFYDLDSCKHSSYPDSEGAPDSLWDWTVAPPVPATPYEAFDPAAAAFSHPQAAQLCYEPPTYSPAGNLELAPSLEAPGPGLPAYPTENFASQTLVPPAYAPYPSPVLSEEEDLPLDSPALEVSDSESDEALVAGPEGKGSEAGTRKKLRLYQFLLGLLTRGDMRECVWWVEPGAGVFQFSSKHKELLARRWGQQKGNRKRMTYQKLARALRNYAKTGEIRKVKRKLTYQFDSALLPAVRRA
# How it was run: as §1
# ELK3 = molecular target: T6, ELK3 (Homo sapiens, UniProt P41970 1-407); conditions: protein: recombinant; tags: N-terminal GST; dsDNA, one strand shown
# T6 sequence: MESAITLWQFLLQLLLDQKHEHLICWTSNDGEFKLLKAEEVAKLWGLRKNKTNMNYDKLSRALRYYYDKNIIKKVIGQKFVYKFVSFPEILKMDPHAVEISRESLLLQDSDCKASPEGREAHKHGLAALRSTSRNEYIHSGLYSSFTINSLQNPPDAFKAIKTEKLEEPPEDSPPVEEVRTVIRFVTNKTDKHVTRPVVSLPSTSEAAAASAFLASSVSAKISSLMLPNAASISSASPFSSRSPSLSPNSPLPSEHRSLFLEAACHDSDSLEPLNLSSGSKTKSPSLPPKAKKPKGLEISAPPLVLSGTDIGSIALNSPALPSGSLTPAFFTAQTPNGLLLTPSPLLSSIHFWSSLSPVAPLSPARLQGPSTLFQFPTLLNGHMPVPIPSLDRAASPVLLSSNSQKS
# How it was run: as §1
# FEV = molecular target: T7, FEV (Homo sapiens, UniProt Q99581 1-238); conditions: protein: recombinant; tags: N-terminal GST; dsDNA, one strand shown
# T7 sequence: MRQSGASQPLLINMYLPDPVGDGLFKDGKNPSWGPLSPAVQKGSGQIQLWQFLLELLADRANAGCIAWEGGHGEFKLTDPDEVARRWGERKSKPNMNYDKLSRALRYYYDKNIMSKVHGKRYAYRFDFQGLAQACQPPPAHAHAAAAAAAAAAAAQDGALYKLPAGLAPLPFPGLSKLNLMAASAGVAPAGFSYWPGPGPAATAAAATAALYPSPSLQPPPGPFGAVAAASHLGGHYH
# How it was run: as §1
# ETV5 = ETV5 (Homo sapiens, UniProt P41161 1-510); conditions: protein: recombinant; tags: N-terminal GST; dsDNA, one strand shown
# Chain of ETV5 (P41161 whole entry): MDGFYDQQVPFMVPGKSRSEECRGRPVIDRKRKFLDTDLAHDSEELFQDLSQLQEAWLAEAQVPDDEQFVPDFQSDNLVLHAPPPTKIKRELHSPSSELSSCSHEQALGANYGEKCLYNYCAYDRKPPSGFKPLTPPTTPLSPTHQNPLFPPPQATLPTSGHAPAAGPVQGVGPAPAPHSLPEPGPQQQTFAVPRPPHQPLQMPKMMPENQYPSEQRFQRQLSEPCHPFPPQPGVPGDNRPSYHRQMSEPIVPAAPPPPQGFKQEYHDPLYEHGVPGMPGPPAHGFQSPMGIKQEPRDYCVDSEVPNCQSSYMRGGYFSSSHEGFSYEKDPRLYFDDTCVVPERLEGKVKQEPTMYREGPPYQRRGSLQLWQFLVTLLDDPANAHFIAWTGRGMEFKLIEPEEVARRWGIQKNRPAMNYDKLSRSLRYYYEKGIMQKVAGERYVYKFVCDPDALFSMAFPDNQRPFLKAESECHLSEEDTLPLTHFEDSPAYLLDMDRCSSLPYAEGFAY
# How it was run: as §1
# HSF1 = HSF1 (Homo sapiens, UniProt Q00613 1-529); conditions: protein: recombinant; tags: N-terminal GST; chain copies: 3; dsDNA, one strand shown
# Chain of HSF1 (Q00613 whole entry): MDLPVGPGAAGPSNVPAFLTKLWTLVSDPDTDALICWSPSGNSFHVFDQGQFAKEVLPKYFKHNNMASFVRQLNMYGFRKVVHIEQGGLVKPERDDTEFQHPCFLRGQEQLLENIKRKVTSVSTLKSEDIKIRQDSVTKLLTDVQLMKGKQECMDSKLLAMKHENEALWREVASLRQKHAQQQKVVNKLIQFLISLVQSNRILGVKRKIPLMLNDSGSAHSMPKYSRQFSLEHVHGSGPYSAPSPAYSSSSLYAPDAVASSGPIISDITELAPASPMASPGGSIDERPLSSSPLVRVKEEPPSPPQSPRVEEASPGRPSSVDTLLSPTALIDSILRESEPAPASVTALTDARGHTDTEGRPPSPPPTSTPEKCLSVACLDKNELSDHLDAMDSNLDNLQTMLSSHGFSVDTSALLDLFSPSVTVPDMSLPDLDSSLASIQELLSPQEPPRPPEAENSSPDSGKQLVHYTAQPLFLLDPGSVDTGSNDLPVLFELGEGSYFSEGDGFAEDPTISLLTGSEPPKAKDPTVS
# How it was run: as §1
# SPIC = molecular target: T8, SPIC (Homo sapiens, UniProt Q8N5J4 1-248); conditions: protein: recombinant; tags: N-terminal GST; dsDNA, one strand shown
# T8 sequence: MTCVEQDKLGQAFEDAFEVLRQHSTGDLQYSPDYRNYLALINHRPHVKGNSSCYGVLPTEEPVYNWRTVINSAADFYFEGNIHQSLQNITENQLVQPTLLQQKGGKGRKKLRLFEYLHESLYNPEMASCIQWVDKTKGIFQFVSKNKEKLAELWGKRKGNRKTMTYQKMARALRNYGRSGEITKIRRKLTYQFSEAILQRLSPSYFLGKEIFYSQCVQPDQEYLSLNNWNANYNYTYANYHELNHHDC
# How it was run: as §1
# ELF4 = ELF4 (Homo sapiens, UniProt Q99607 1-663); conditions: protein: recombinant; tags: N-terminal GST; dsDNA, one strand shown
# Chain of ELF4 (Q99607 whole entry): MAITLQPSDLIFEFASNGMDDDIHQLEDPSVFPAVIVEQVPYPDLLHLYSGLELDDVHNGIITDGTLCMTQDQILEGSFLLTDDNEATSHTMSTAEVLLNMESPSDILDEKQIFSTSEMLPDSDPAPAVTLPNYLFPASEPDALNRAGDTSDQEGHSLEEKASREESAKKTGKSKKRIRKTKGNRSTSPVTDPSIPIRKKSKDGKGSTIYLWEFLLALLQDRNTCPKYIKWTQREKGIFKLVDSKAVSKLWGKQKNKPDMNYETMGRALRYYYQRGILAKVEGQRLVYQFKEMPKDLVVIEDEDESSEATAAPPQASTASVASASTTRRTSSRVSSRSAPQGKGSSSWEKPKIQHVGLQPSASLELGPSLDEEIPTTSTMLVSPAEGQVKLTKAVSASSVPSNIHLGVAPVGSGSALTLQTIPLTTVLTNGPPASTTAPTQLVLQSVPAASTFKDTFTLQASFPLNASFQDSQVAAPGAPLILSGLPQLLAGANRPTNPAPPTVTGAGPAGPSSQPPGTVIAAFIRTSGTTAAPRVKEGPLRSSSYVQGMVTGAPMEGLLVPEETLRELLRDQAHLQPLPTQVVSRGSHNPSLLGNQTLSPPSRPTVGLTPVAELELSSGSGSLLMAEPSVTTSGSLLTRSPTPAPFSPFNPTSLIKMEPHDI
# How it was run: as §1
# ELK4 = molecular target: T9, ELK4 (Homo sapiens, UniProt P28324-2 1-405); conditions: protein: recombinant; tags: N-terminal GST; dsDNA, one strand shown
# T9 sequence: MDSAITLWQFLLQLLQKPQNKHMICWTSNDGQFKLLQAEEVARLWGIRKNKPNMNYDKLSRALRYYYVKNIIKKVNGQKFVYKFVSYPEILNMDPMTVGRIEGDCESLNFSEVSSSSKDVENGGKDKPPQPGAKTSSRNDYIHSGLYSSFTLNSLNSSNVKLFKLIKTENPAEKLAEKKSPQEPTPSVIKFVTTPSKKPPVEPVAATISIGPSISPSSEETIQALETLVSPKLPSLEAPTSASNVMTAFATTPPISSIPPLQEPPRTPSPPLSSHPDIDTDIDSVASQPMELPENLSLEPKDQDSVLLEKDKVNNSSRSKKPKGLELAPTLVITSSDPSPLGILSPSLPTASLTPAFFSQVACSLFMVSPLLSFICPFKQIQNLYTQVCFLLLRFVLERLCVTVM
# How it was run: as §1
# ETV2 = molecular target: T10, ETV2 (Homo sapiens, UniProt O00321 1-342); conditions: protein: recombinant; tags: N-terminal GST; dsDNA, one strand shown
# T10 sequence: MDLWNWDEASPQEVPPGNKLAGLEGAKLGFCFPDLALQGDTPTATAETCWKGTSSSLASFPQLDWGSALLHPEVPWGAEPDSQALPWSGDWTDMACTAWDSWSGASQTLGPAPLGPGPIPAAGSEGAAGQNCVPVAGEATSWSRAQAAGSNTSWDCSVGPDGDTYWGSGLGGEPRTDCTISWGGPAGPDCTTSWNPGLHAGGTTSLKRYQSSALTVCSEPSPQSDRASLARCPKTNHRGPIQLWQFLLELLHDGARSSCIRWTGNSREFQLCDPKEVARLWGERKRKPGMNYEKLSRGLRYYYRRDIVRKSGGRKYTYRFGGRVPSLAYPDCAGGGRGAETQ
# How it was run: as §1
# ELF3 = molecular target: T11, ELF3 (Homo sapiens, UniProt P78545 1-371); conditions: protein: recombinant; tags: N-terminal GST; dsDNA, one strand shown
# T11 sequence: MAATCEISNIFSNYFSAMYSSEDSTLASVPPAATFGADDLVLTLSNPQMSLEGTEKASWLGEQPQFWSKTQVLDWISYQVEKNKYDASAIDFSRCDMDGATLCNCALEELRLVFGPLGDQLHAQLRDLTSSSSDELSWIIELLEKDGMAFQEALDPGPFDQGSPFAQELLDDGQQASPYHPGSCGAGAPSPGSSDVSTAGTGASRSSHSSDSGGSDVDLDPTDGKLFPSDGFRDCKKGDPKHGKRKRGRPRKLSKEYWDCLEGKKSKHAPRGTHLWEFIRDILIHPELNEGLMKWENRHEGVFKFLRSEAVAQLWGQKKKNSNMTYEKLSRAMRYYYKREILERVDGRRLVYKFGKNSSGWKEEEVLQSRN
# How it was run: as §1
# CRX = CRX (Homo sapiens, UniProt O43186 1-299); conditions: protein: recombinant; tags: N-terminal GST; dsDNA, one strand shown
# Chain of CRX (O43186 whole entry): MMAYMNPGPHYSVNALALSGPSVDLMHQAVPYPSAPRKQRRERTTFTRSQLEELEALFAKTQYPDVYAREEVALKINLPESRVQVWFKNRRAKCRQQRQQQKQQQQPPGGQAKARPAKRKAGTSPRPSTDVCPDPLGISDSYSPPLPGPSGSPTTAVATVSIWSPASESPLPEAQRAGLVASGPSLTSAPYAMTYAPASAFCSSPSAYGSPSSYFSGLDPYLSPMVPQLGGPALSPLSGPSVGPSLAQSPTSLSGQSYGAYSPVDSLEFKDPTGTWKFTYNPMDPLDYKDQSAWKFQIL
# How it was run: as §1
# ETV1 = ETV1 (Homo sapiens, UniProt P50549 1-477); conditions: protein: recombinant; tags: N-terminal GST; dsDNA, one strand shown
# Chain of ETV1 (P50549 whole entry): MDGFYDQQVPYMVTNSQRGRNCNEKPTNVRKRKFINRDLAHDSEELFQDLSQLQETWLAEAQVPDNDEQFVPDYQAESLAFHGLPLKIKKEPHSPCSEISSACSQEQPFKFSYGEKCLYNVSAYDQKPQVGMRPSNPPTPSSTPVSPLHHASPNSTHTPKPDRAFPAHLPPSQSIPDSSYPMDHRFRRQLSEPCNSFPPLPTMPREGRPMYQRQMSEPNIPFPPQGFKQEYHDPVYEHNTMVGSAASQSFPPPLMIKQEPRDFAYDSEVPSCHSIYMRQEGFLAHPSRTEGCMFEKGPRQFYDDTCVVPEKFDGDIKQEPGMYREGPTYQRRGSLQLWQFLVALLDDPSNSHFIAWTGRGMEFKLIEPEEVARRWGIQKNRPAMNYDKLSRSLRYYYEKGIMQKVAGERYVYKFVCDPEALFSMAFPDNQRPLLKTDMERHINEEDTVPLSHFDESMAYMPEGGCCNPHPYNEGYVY
# How it was run: as §1
sequence,measurement,setting,value
TTTGGT,binding signal,FLI1,"1.48 fold enrichment (6-mer frequency, TF over GST control)"
same,binding signal,ELK1,"1.29 fold enrichment (6-mer frequency, TF over GST control)"
same,binding signal,GABPA,"1.42 fold enrichment (6-mer frequency, TF over GST control)"
same,binding signal,ERG,"1.31 fold enrichment (6-mer frequency, TF over GST control)"
same,binding signal,ELF1,"1.32 fold enrichment (6-mer frequency, TF over GST control)"
same,binding signal,EHF,"1.36 fold enrichment (6-mer frequency, TF over GST control)"
same,binding signal,SPI1,"1.27 fold enrichment (6-mer frequency, TF over GST control)"
same,binding signal,SPIB,"1.3 fold enrichment (6-mer frequency, TF over GST control)"
same,binding signal,ELK3,"1.37 fold enrichment (6-mer frequency, TF over GST control)"
same,binding signal,FEV,"1.37 fold enrichment (6-mer frequency, TF over GST control)"
same,binding signal,ETV5,"1.29 fold enrichment (6-mer frequency, TF over GST control)"
same,binding signal,HSF1,"1.36 fold enrichment (6-mer frequency, TF over GST control)"
same,binding signal,SPIC,"1.37 fold enrichment (6-mer frequency, TF over GST control)"
same,binding signal,ELF4,"1.3 fold enrichment (6-mer frequency, TF over GST control)"
same,binding signal,ELK4,"1.44 fold enrichment (6-mer frequency, TF over GST control)"
same,binding signal,ETV2,"1.43 fold enrichment (6-mer frequency, TF over GST control)"
same,binding signal,ELF3,"1.17 fold enrichment (6-mer frequency, TF over GST control)"
same,binding signal,CRX,"1.51 fold enrichment (6-mer frequency, TF over GST control)"
same,binding signal,ETV1,"1.36 fold enrichment (6-mer frequency, TF over GST control)"
